Several values for one entry are separate records, joined by “and”; a condition that tells them apart may be missing. Equal entries are not always repeated. A number with no mark means an inactive call. Records with an inconclusive call do not appear. Entries that show only a call come without a potency. Activity calls are given as the source filed them. Unless noted, calls follow the shape of the dose curve; as a rule, active = well fitted curve in the direction sought with a large enough effect; inconclusive = small, poorly fitted or top-dose-only effect, or another doubt; inactive = no such curve, though single readings can be large; an effect the other way counts as inactive or inconclusive.
What was measured:
[1] = Cell Viability - Jurkat (AID 426;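 active = dose-dependent loss of cell ATP signal giving a full or clear fitted curve, ranked by lower potency value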; also: potency is read from the fitted curve at half-maximal effect); details: qHTS
Method in brief: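 qHTS, 1536-well; Jurkat E6-1, 5000 cells/well, complete medium; cpd 40 hr, 37 °C; CellTiter-Glo 20 min RT; luminescence. AC50 by Hill fit.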

[2] = Cell Viability - NIH 3T3 (AID 541); details: NIH 3T3 cell viability, qHTS; activity change, negative = cytotoxicity: at 92.2 µM (top of the series); also: nearly all actives have a fitted effect of over 25% in size; also: potency is read from the fitted curve at half-maximal effect
Method in brief: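 Luminescent ATP signal (CellTiter-Glo) served as the viability read-out after NIH 3T3 cells were exposed to compounds over a concentration range for 40 hr at 37 °C. Hill-equation modelling of concentration-response data gave AC50.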

[3] = Cell Viability - Mesenchymal (AID 546); details: mesenchymal cells viability, qHTS; series mostly up to 91.7 µM;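 also: cells exposed to compound for 40 hours before reading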
Method in brief: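 Normal human renal glomerulus-derived kidney mesenchymal cells, 1000 per well in complete medium, were treated with compounds for 40 hr at 37 °C. Viability was read as intracellular ATP by CellTiter-Glo luminescence; AC50 values came from Hill-equation fits of qHTS concentration-response data.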

[4] = Cellular Toxicity (caspase-3) MRC-5 (AID 659); details: MRC-5 cells, luminescence, normalized: DMSO 0%, 10 µM staurosporine 100%; series mostly up to 91.7 µM
Method in brief: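 Luminescence from caspase-cleaved aminoluciferin substrate (Caspase-Glo 3/7, 1 hr RT) reports caspase 3/7 activity in MRC-5 lung fibroblasts after 16 hr compound exposure. Normalized to DMSO basal and 10 uM staurosporine as 100%; AC50 from Hill fits.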

[5] = Cellular Toxicity (caspase-3) NIH 3T3 (AID 666); details: NIH 3T3 caspase-3 activation, apoptosis/toxicity; series mostly up to 92.2 µM;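 also: caspase signal read after 16 h compound exposure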
Method in brief: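 Luminescence from aminoluciferin released by caspase-3/7 cleavage of a peptide substrate served as read-out. Mouse fibroblast NIH 3T3 cells were exposed to compounds over a concentration range for 16 hours, and AC50 values came from standard Hill modelling.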

[6] = MultiTox-Fluor Cytotoxicity Assay - LYMP1-001 - Dead Cells (AID 946); details: LYMP1-001 lymphoblastoid cells, dead-cell protease fluorescence; series mostly up to 92.2 µM
Method in brief: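 Seed 2500 LYMP1-001 cells/well, incubate 5 hr at 37 C; add compound, 16 hr at 37 C; add MultiTox-Fluor reagent, 60 min RT; read dead-cell fluorescence Ex/Em=485/520. Normalize to DMSO and 15 uM tetraoctylammonium bromide.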

[7] = Cell Viability - LYMP1-003 - Assay at 24 hr (AID 963); details: LYMP1-003 lymphoblastoid cell viability; series mostly up to 92.2 µM
Method in brief: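 Cells seeded at 2500/well, 5 hr at 37 C; compounds added; 24 hr at 37 C; CellTiter-Glo added, 30 min room temperature; luminescence read. Decrease in ATP taken as cytotoxicity, AC50 from Hill modelling.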

[8] = Cell Viability - LYMP2-015 (AID 971); details: LYMP2-015 lymphoblastoid cell viability; series mostly up to 92.2 µM; also: nearly all actives have a fitted effect of over 55% in size
Method in brief: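 Luminescent ATP read-out (CellTiter-Glo) served as the viability measure after lymphoblastoid cells were exposed to compounds for 24 hours at 37 C. Concentration-response data were fitted with the Hill equation to give AC50.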

[9] = Cell Viability - LYMP2-016 (AID 984); details: LYMP2-016 lymphoblastoid cell viability, qHTS; series mostly up to 92.2 µM; also: nearly all actives have a fitted effect of over 55% in size
Method in brief: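 Cells were seeded at 2500 per well and rested 5 hr before a 24 hr compound exposure at 37 C. Viability was then gauged as cellular ATP by luciferase luminescence, with AC50 values fitted to the Hill equation.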

[10] = Cell Viability - LYMP2-024 (AID 988); details: LYMP2-024 lymphoblastoid cell viability; series mostly up to 92.2 µM; also: nearly all actives have a fitted effect of over 60% in size
Method in brief: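 Steps: seed 2500 cells/well, 5 hr 37 C; add compound, 24 hr 37 C; add CellTiter-Glo, 30 min room temperature; read luminescence. AC50 derived by Hill modelling of concentration-dependent ATP loss.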

[11] = Cell Viability - LYMP1-002 - Assay at 24 hr (AID 993); details: LYMP1-002 lymphoblastoid cells viability; series mostly up to 92.2 µM
Method in brief: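 Cells plated 2500/well, 5 hr 37 C; compounds added, 24 hr 37 C; CellTiter-Glo added, 30 min RT; luminescence read. Tetraoctylammonium bromide positive control. Hill-equation AC50.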

[12] = target: Vitamin D3 receptor (Homo sapiens) (UniProt P11473); assay: qHTS assay for small molecule agonists of vitamin D receptor signaling (AID 588543; calls by dose curve); details: HEK293T VDR-UAS-bla, beta-lactamase ratio, 16 h; series mostly up to 76.8 µM
Sequence of Vitamin D3 receptor (Homo sapiens) (P11473 whole entry, looked up): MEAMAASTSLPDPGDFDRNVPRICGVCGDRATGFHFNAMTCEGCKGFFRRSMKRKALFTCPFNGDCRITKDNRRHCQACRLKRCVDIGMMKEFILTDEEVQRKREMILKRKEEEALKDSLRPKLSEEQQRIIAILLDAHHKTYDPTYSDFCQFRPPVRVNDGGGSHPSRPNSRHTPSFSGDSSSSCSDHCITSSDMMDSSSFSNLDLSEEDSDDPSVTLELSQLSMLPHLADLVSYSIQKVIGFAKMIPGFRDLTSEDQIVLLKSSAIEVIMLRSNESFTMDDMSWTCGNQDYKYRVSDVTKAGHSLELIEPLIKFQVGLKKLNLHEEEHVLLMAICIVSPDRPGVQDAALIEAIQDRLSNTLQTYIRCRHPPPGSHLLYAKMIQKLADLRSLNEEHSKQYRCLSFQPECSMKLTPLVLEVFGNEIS
Method in brief: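 Reporter cells (HEK293T, VDR-UAS-bla) were seeded in medium with 2% charcoal-stripped serum and incubated 5 h, then compounds in concentration series were added for 16 h at 37 °C. Stimulation was scaled between DMSO basal and 50 nM 1α,25-dihydroxyvitamin D3.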

[13] = qHTS assay for small molecule disruptors of the mitochondrial membrane potential - 5 hr assay (AID 651755; calls by dose curve; also: nearly all actives have a fitted effect of over 40% in size; also: potency is read from the fitted curve at half-maximal effect); details: JC-1-type ratio dye; series mostly up to 92.2 µM
Method in brief: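 HepG2 cells, attached overnight at 37C, were exposed to compound or DMSO for 5 hr at 37C, 5% CO2. Mito-MPS dye was then added for 30 min, and fluorescence read at 490/535 nm (monomers) and 540/590 nm (aggregates).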

[14] = target: Nuclear receptor ROR-gamma (Homo sapiens) (UniProt P51449); assay: qHTS assay for small molecule antagonists of the retinoid-related orphan receptor gamma (ROR-gamma) signaling pathway (AID 651802); details: ROR-gamma antagonist cell reporter assay; series mostly up to 92.2 µM;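 also: luciferase reporter luminescence driven by ROR response element; nearly all actives have a fitted effect of over 60% in size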
Sequence of Nuclear receptor ROR-gamma (Homo sapiens) (P51449 whole entry, looked up): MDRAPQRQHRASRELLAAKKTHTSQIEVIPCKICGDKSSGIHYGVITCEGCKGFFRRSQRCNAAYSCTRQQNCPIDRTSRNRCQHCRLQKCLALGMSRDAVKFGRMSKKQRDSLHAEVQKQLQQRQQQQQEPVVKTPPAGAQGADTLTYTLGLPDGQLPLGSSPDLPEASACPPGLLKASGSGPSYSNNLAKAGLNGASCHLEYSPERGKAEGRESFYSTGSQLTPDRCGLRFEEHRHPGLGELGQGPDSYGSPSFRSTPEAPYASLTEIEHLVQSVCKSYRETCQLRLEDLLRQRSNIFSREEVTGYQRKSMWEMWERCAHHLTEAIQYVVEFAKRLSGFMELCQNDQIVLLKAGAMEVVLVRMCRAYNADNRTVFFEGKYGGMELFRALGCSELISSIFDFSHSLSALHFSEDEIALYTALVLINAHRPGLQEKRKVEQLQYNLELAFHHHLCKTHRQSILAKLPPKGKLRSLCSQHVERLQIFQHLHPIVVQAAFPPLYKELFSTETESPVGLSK
Method in brief: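 CHO, TET-inducible ROR + RORE-LUC reporter, 1536-well qHTS. Compound pinned, doxycycline added, 16hr 37C/5% CO2. ONE-Glo, 30 min RT, luminescence; signal drop scored as antagonism.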

[15] = qHTS assay for small molecule antagonists of the retinoid-related orphan receptor gamma (ROR-gamma) signaling pathway - cell viability counter screen (AID 720652; active = well fitted curve in the direction sought with a large enough effect in the repeat runs; an effect the other way counts as inactive or inconclusive;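 also: compound exposure lasted 16 hr before ATP read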); details: RORgamma reporter cell line viability counter screen; series mostly up to 92.2 µM
Method in brief: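 Luminescence from CellTiter-Glo after 30 min at room temperature reported cellular ATP as the cytotoxicity measure. Cells were the CHO reporter line with doxycycline-induced ROR-gamma expression, exposed to compound for 16 hr at 37 C.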

[16] = qHTS assay for small molecule agonists of the antioxidant response element (ARE) signaling pathway measured by Nrf2-dependant transcriptional activity - cell viability counter screen (AID 720653; active = well fitted curve in the direction sought with a large enough effect in the repeat runs; an effect the other way counts as inactive or inconclusive); details: ARE-bla HepG2 viability, CellTiter-Glo ATP luminescence, 16 h; active compounds read low
Method in brief: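 ARE-bla HepG2 cells (2,000/well) rested 5 hrs at 37C/5% CO2, then exposed to compounds in DMSO for 16 hrs. Viability was read in the same wells as intracellular ATP by luminescence, 30 min at room temperature after reagent addition.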

[17] = qHTS assay for cell viability of the p53RE-bla HCT-116 cell line (AID 743292); details: p53RE-bla HCT-116 viability, ATP luminescence, 16 h; series mostly up to 95 µM; also: nearly all actives have a fitted effect of over 55% in size
Method in brief: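 ATP-based luminescence, 16 h compound exposure at 37 C, p53RE-bla HCT-116 cells at 4,000/well.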

[18] = MultiTox-Fluor Cytotoxicity Assay - LYMP1-002 - Live Cells (AID 955); details: LYMP1-002 lymphoblastoid live-cell protease fluorescence viability; series mostly up to 46.1 µM
Method in brief: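 Read-out is live-cell protease activity (cell-permeant GF-AFC substrate, fluorescence Ex/Em=405/510), where a decrease indicates acute toxicity. Human lymphoblastoid cells were treated 16 hours at 37 C in a concentration series, and AC50 values came from standard Hill modelling.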

[19] = target: Peroxisome proliferator-activated receptor alpha (Homo sapiens) (UniProt Q07869); assay: qHTS assay for small molecule agonists of the peroxisome proliferator-activated receptor alpha (PPARalpha) signaling pathway (AID 651778); details: PathHunter PPARalpha complementation, chemiluminescence, 6 h; active compounds read high
Sequence of Peroxisome proliferator-activated receptor alpha (Homo sapiens) (Q07869 whole entry, looked up): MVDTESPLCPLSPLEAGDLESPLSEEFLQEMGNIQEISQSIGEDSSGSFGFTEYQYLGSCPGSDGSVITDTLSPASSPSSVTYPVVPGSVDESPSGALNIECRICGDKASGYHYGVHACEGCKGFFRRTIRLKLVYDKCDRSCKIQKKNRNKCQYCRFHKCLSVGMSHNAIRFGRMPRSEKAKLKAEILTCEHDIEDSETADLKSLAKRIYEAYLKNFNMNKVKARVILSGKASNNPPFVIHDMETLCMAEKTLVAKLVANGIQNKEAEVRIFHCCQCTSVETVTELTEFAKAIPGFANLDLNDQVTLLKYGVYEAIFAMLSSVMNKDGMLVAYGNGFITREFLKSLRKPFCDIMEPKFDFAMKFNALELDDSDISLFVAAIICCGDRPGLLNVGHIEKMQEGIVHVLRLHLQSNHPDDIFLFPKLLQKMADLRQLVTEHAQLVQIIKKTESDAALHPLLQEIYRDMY
Method in brief: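 Cells plated at 2,000/well and held overnight at 37 C, 5% CO2, then compound added by pin tool for 6 hr; after PathHunter detection reagent and 60 min at room temperature, chemiluminescence from enzyme complementation was read.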

[20] = target: Nuclear receptor subfamily 1 group I member 2 (Rattus norvegicus) (UniProt Q9R1A7); assay: qHTS assay for small molecule activators of the rat pregnane X receptor (rPXR) signaling pathway (AID 651751; call rule not given here); details: rPXR reporter cells, luciferase (One-Glo), 24 h
Sequence of Nuclear receptor subfamily 1 group I member 2 (Rattus norvegicus) (Q9R1A7 whole entry, looked up): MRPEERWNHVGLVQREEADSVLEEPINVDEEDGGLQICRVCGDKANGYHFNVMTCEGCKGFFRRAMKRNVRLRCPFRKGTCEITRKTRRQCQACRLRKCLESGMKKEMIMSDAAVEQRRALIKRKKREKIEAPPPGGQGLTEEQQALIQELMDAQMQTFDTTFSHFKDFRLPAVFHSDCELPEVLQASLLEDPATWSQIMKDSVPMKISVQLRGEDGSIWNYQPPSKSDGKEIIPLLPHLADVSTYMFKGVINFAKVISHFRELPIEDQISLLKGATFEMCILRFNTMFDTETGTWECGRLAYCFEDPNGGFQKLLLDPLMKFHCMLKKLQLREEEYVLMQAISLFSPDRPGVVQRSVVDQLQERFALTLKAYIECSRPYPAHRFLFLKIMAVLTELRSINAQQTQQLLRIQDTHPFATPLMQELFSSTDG

| Structure (SMILES) | Potency [1] [µM] | Potency [2] | Potency [3] | outcome [4] | Potency [5] | outcome [6] | outcome [7] | Potency [8] | Potency [9] | Potency [10] | Potency [11] | outcome [12] | Potency [13] | Potency [14] | Potency [15] | max response [16] | Potency [17] | outcome [18] | max response [19] | max response [20] |
| --- | --- | --- | --- | --- | --- | --- | --- | --- | --- | --- | --- | --- | --- | --- | --- | --- | --- | --- | --- | --- |
| Nc1ccc(-c2ccc(N)cc2)cc1 | > 92 | inactive | inactive | inactive | inactive | inactive | inactive | inactive | inactive | inactive | inactive | inactive | inactive | inactive | inactive | -3.71% | inactive |  |  |  |
| CN(C)N=O | > 92 | inactive | inactive | inactive | inactive | inactive | inactive | inactive | inactive | inactive |  | inactive | inactive | inactive | inactive | -2.49% | inactive | inactive | 0.541% | 2.44% |
| O=c1ccc(=O)[nH][nH]1 | > 92 | inactive | inactive |  | inactive | inactive | inactive | inactive | inactive | inactive | inactive | inactive | inactive | inactive | inactive |  | inactive | inactive | -0.0075% and -1.1% | 0.0495% and -4.15% |
| Clc1cc(Cl)c(Cl)c(Cl)c1 | > 92 | inactive |  | inactive | inactive | inactive | inactive |  |  | inactive | inactive | inactive | inactive |  | inactive | -5.74% |  | inactive |  | -2.54% |
| c1ccc2c(c1)CCNC2 | > 92 | inactive | inactive | inactive | inactive | inactive | inactive | inactive | inactive | inactive | inactive | inactive | inactive | inactive | inactive | 5.02% |  | inactive |  | -0.393% |
| CC(C)(C)c1ccccc1O | > 92 | inactive | inactive | inactive | inactive | inactive |  | inactive | inactive | inactive | inactive | inactive |  | inactive | inactive | -8.15% and -10.7% |  | inactive |  | -1.16% and -0.87% |
| CN(C)C(=O)Nc1cccc(C(F)(F)F)c1 | > 92 | inactive |  | inactive | inactive | inactive | inactive | inactive |  | inactive | inactive | inactive | inactive | inactive | inactive | -4.03% and 2.07% | inactive | inactive | -1.29% and 0.409% | 16.9% and 5.91% |
| O=C(Cc1ccccc1)OCc1ccccc1 | > 92 | inactive | inactive | inactive |  | inactive | inactive | inactive | inactive | inactive | inactive | inactive | inactive | inactive | inactive |  | inactive | inactive | 0.258% | -0.53% |
| ClC(Br)Br | > 92 | inactive |  | inactive | inactive | inactive | inactive | inactive | inactive |  | inactive |  | inactive | inactive | inactive | 0.446% | inactive | inactive | -8.35% | 0.757% |
| c1ccc(NNc2ccccc2)cc1 | > 92 | inactive | inactive | inactive | inactive | inactive |  | inactive | inactive | inactive | inactive | inactive | inactive | inactive | inactive | 0.997% and 18.6% |  | inactive | -1.84% and -2.39% | 12.1% and 2.7% |
| O=C(O)CCl | > 92 | inactive | inactive | inactive | inactive | inactive | inactive | inactive | inactive | inactive | inactive | inactive | inactive | inactive |  | 1.47% | inactive | inactive | -6.37% | 9.97% |
| Cc1ccc2c(c1N)C(=O)c1ccccc1C2=O | > 92 | 25.1 µM (active) |  | inactive |  | inactive | inactive | inactive | inactive | inactive |  |  | 2.66 µM (active) | inactive |  | -21.8% and -21.2% | inactive | inactive | -8.43% and -4.54% |  |
| O=NN1CCCCC1 | > 92 | inactive | inactive | inactive | inactive | inactive | inactive | inactive |  |  | inactive | inactive | inactive | inactive | inactive | -0.59% | inactive | inactive | -3.04% | -1.74% |
